# Results taken from ChEMBL document CHEMBL1157539, “Thousands of chemical starting points for antimalarial lead identification” (Nature, 2010).
# System: Plasmodium falciparum
# Experiment: GSK_TCMDC: Inhibition of Plasmodium falciparum 3D7 in whole red blood cells, using parasite LDH activity as an index of growth. Test compounds present at 2uM
# Type: functional
row,SMILES,Inhibition [%]
1,CCOc1ccc(-c2nc(NC(=O)CS(=O)(=O)c3ccccc3)sc2C)cc1,100
2,Oc1ccc2ncnc(Nc3ccc(OCc4cccc(F)c4)c(Cl)c3)c2c1,100
3,O=C(C=CC(=O)N1CCCCC1)NCc1ccccc1,100
4,CC(C)(CNCc1ccc(Cl)cc1)c1nc(-c2ccc(Cl)c(O)c2)c(-c2ccncc2)[nH]1.Cl,100
5,Cc1cccc2nc(-c3ccc(-c4cccc(CNCCCN5CCCC5=O)c4)cc3)[nH]c12.O=C(O)C(F)(F)F,96
6,O=C(N[C@@H](CC1CCCCC1)C(=O)NCCN1CCCC1)c1ccc(O)c(-c2ccc(Cl)c(Cl)c2)c1,99
7,N#Cc1ccc(C=Cc2nccc3c2[nH]c2ccccc23)cc1,97
8,CCN(CC)CCOc1ccc(C(O)(C#CC(O)(c2ccc(Br)cc2)c2ccc(OCCN(CC)CC)cc2)c2ccc(Br)cc2)cc1 (stereo not given),99
9,Cl.Nc1c(C(=O)NCCCCN2CCN(c3nsc4ccccc34)CC2)sc2ccccc12,86
10,COc1ccc2ccccc2c1C=NNc1ccnc2cc(Cl)ccc12,100
11,Cc1noc(C)c1-c1cccc(CNCc2ccc(-c3cccc(-c4nc5cc(F)ccc5[nH]4)c3)cc2)c1.O=C(O)C(F)(F)F,100
12,Br.CCCOC(=O)c1ccc(OCCCON2C(=N)N=C(N)NC2(C)C)cc1,95
13,CC(C)n1ncc2c3c(N)nc(N)nc3ccc21,98
14,Cc1noc(-c2ccc3c(c2)CCN(CCC2CCC(NC(=O)c4cc5ccccc5[nH]4)CC2)CC3)n1.Cl (stereo not given),99
15,CCCCc1ccc(C(=O)Nc2ccc3nc(N4CCN(C)CC4)cc(C)c3c2)cc1,90
16,O=C(NCc1ccccc1)c1nn(CCCN2CCC(N3CCCC3)CC2)cc1-c1ccc(Cl)c(Cl)c1,100
17,FC(F)(F)c1cccc(-c2cc(NCCCn3ccnc3)nc(-c3ccncc3)n2)c1,100
18,CCCCCCN1CCC(CNCc2cccc([N+](=O)[O-])c2)CC1.O=C(O)C(F)(F)F,95
19,N=C(N)NC(=O)Nc1cc(Cl)c(Cl)c(Br)c1,99
20,CN(C)c1ccc(CN2CCC(CNC(=O)c3cc(-c4cccc(C(F)(F)F)c4)cs3)C2)cc1.O=C(O)C(F)(F)F (stereo not given),96

row,SMILES,Inhibition [%]
1,COCCN(CCOC)c1ncc(-c2ccsc2)c(-c2nc(C)c(C)s2)n1,96
2,CCNc1cc(C(=O)N[C@@H](Cc2ccccc2)[C@H](O)CN[C@@H]2CCc3ccccc32)cc(N2CCCC2=O)c1,92
3,C=CCNc1cc(-c2ccccn2)nc(-c2ccccn2)n1,94
4,CCCCOc1c(CCNCCCCNCCc2cc(F)c3ccccc3c2OCCCC)cc(F)c2ccccc12.CS(=O)(=O)O,96
5,O=C(Nc1ccc(N2CCCN(Cc3cccc(F)c3)CC2)cc1)c1ccccc1.O=C(O)C(F)(F)F,95
6,CN1CCN(c2nsc3ccc(-c4ccc(NC(=O)Nc5cc(C(F)(F)F)ccc5F)cc4)cc23)CC1.O=C(O)C(F)(F)F,99
7,C[C@H](NC(=O)C1CCCC1)C(=O)Nc1ccc(-c2ccc(-c3nc4cc(C(F)(F)F)ccc4[nH]3)cc2)cc1,99
8,COc1cc(CN2CCC(C(=O)Nc3ccc(-c4cccc(C)c4)cc3)CC2)ccc1O,100
9,COc1cccc(CNc2ncc(-c3ccsc3)c(-c3nccs3)n2)c1,89
10,COc1ccc(CNC(=O)Nc2cc3cc(-c4ccc(CN5CCCC5)cc4)ccc3n3c(C)nnc23)cc1,100
11,O=C(Nc1cccc(-c2csc(-c3nc4ccccc4[nH]3)c2)c1)c1cccnc1,98
12,OC(CNc1ccnc(Nc2cccc(CCN3CCOCC3)c2)n1)c1ccccc1 (stereo not given),100
13,O=S(=O)(NC1=NCCC1)c1cccc(Nc2nc(C(F)(F)F)nc3ccccc23)c1,83
14,O=C(Nc1cccc(-c2ccc(-c3nc4cc(C(F)(F)F)ccc4[nH]3)s2)c1)c1cccnc1,100
15,Br.Cc1ccc(OCCCCON2C(=N)N=C(N)NC2(C)C)cc1C,94
16,Oc1ccccc1N1CCN(c2ccc(-c3nc4ccccc4[nH]3)cn2)CC1,97
17,O=C(NCCN1CCCCC1)c1cccc(Nc2nccc(Nc3ccc(Oc4ccccc4)cc3)n2)c1,99
18,O=C(Nc1ccccc1)N(Cc1ccc(-c2cccc(CNC3CCCC3)c2)cc1)C1CCN(Cc2ccccc2)CC1.O=C(O)C(F)(F)F,100
19,Cc1cc(=O)c2cc(Oc3ccc(OC(F)(F)F)cc3)ccc2[nH]1,86
20,Cc1cc(NC(=O)Nc2ccc(I)c(OCCN(C)C)c2)ccc1Br.Cl,100

# System: Plasmodium falciparum
# Experiment: GSK_TCMDC: Inhibition of Plasmodium falciparum Dd2 in whole red blood cells, using parasite LDH activity as an index of growth. Test compounds present at 2uM
# Type: functional
row,SMILES,Inhibition [%]
1,CCOc1ccc(-c2nc(NC(=O)CS(=O)(=O)c3ccccc3)sc2C)cc1,59
2,Oc1ccc2ncnc(Nc3ccc(OCc4cccc(F)c4)c(Cl)c3)c2c1,30
3,O=C(C=CC(=O)N1CCCCC1)NCc1ccccc1,0
4,CC(C)(CNCc1ccc(Cl)cc1)c1nc(-c2ccc(Cl)c(O)c2)c(-c2ccncc2)[nH]1.Cl,98
5,Cc1cccc2nc(-c3ccc(-c4cccc(CNCCCN5CCCC5=O)c4)cc3)[nH]c12.O=C(O)C(F)(F)F,3
6,O=C(N[C@@H](CC1CCCCC1)C(=O)NCCN1CCCC1)c1ccc(O)c(-c2ccc(Cl)c(Cl)c2)c1,99
7,N#Cc1ccc(C=Cc2nccc3c2[nH]c2ccccc23)cc1,28
8,CCN(CC)CCOc1ccc(C(O)(C#CC(O)(c2ccc(Br)cc2)c2ccc(OCCN(CC)CC)cc2)c2ccc(Br)cc2)cc1 (stereo not given),99
9,Cl.Nc1c(C(=O)NCCCCN2CCN(c3nsc4ccccc34)CC2)sc2ccccc12,0
10,COc1ccc2ccccc2c1C=NNc1ccnc2cc(Cl)ccc12,94
11,Cc1noc(C)c1-c1cccc(CNCc2ccc(-c3cccc(-c4nc5cc(F)ccc5[nH]4)c3)cc2)c1.O=C(O)C(F)(F)F,84
12,Br.CCCOC(=O)c1ccc(OCCCON2C(=N)N=C(N)NC2(C)C)cc1,97
13,CC(C)n1ncc2c3c(N)nc(N)nc3ccc21,6
14,Cc1noc(-c2ccc3c(c2)CCN(CCC2CCC(NC(=O)c4cc5ccccc5[nH]4)CC2)CC3)n1.Cl (stereo not given),41
15,CCCCc1ccc(C(=O)Nc2ccc3nc(N4CCN(C)CC4)cc(C)c3c2)cc1,21
16,O=C(NCc1ccccc1)c1nn(CCCN2CCC(N3CCCC3)CC2)cc1-c1ccc(Cl)c(Cl)c1,89
17,FC(F)(F)c1cccc(-c2cc(NCCCn3ccnc3)nc(-c3ccncc3)n2)c1,100
18,CCCCCCN1CCC(CNCc2cccc([N+](=O)[O-])c2)CC1.O=C(O)C(F)(F)F,15
19,N=C(N)NC(=O)Nc1cc(Cl)c(Cl)c(Br)c1,99
20,CN(C)c1ccc(CN2CCC(CNC(=O)c3cc(-c4cccc(C(F)(F)F)c4)cs3)C2)cc1.O=C(O)C(F)(F)F (stereo not given),34

row,SMILES,Inhibition [%]
1,COCCN(CCOC)c1ncc(-c2ccsc2)c(-c2nc(C)c(C)s2)n1,63
2,CCNc1cc(C(=O)N[C@@H](Cc2ccccc2)[C@H](O)CN[C@@H]2CCc3ccccc32)cc(N2CCCC2=O)c1,93
3,C=CCNc1cc(-c2ccccn2)nc(-c2ccccn2)n1,79
4,CCCCOc1c(CCNCCCCNCCc2cc(F)c3ccccc3c2OCCCC)cc(F)c2ccccc12.CS(=O)(=O)O,78
5,O=C(Nc1ccc(N2CCCN(Cc3cccc(F)c3)CC2)cc1)c1ccccc1.O=C(O)C(F)(F)F,95
6,CN1CCN(c2nsc3ccc(-c4ccc(NC(=O)Nc5cc(C(F)(F)F)ccc5F)cc4)cc23)CC1.O=C(O)C(F)(F)F,64
7,C[C@H](NC(=O)C1CCCC1)C(=O)Nc1ccc(-c2ccc(-c3nc4cc(C(F)(F)F)ccc4[nH]3)cc2)cc1,70
8,COc1cc(CN2CCC(C(=O)Nc3ccc(-c4cccc(C)c4)cc3)CC2)ccc1O,85
9,COc1cccc(CNc2ncc(-c3ccsc3)c(-c3nccs3)n2)c1,82
10,COc1ccc(CNC(=O)Nc2cc3cc(-c4ccc(CN5CCCC5)cc4)ccc3n3c(C)nnc23)cc1,100
11,O=C(Nc1cccc(-c2csc(-c3nc4ccccc4[nH]3)c2)c1)c1cccnc1,45
12,OC(CNc1ccnc(Nc2cccc(CCN3CCOCC3)c2)n1)c1ccccc1 (stereo not given),14
13,O=S(=O)(NC1=NCCC1)c1cccc(Nc2nc(C(F)(F)F)nc3ccccc23)c1,8
14,O=C(Nc1cccc(-c2ccc(-c3nc4cc(C(F)(F)F)ccc4[nH]3)s2)c1)c1cccnc1,99
15,Br.Cc1ccc(OCCCCON2C(=N)N=C(N)NC2(C)C)cc1C,97
16,Oc1ccccc1N1CCN(c2ccc(-c3nc4ccccc4[nH]3)cn2)CC1,50
17,O=C(NCCN1CCCCC1)c1cccc(Nc2nccc(Nc3ccc(Oc4ccccc4)cc3)n2)c1,86
18,O=C(Nc1ccccc1)N(Cc1ccc(-c2cccc(CNC3CCCC3)c2)cc1)C1CCN(Cc2ccccc2)CC1.O=C(O)C(F)(F)F,67
19,Cc1cc(=O)c2cc(Oc3ccc(OC(F)(F)F)cc3)ccc2[nH]1,71
20,Cc1cc(NC(=O)Nc2ccc(I)c(OCCN(C)C)c2)ccc1Br.Cl,42
